From article PMC9911399, “Two distinct binding modes provide the RNA-binding protein RbFox with extraordinary sequence specificity”
Residue numbers refer to the chain shown, from its start. In all, about 16,000 sequences were measured (“ka relative to ugcaugu”: median about 0.096, highest 2% from about 0.35 on). Shown is part of a subset that was picked to be rich in the highest values.

T1: RBFOX1 RRM RbFoxmut (Fox-RRM*) (Homo sapiens, UniProt Q9NWB1 109-208, R118D;E147R;N151S;E152T)
T1 sequence: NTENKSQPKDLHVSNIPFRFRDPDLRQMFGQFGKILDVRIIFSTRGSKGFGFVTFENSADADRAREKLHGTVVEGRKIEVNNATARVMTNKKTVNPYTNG

B1: UGUCCUG (DNA:RNA)
RNA: GGGAGACCGGAAUUCAGAUUGUCCUGUCCUGUUAAAUCCCGUCGUAGCCACCA
DNA 1: CAATCTGAATTCCGGTCTCCC
DNA 2: TGGTGGCTACGACGGGATT
B2: UGUAUCU (DNA:RNA)
RNA: B1 RNA with C28A, C29U, U30C, G31U
DNA 1: CAATCTGAATTCCGGTCTCCC
DNA 2: TGGTGGCTACGACGGGATT
B3: UGUCAUG (DNA:RNA)
RNA: B1 RNA with C29A
DNA 1: CAATCTGAATTCCGGTCTCCC
DNA 2: TGGTGGCTACGACGGGATT
B4: UAUGUCG (DNA:RNA)
RNA: B1 RNA with G26A, C28G, C29U, U30C
DNA 1: CAATCTGAATTCCGGTCTCCC
DNA 2: TGGTGGCTACGACGGGATT
B5: CGUCAUG (DNA:RNA)
RNA: B1 RNA with U25C, C29A
DNA 1: CAATCTGAATTCCGGTCTCCC
DNA 2: TGGTGGCTACGACGGGATT
B6: CUGUAUC (DNA:RNA)
RNA: B1 RNA with U25C, G26U, U27G, C28U, C29A, G31C
DNA 1: CAATCTGAATTCCGGTCTCCC
DNA 2: TGGTGGCTACGACGGGATT
B7: GGCUAUC (DNA:RNA)
RNA: B1 RNA with U25G, U27C, C28U, C29A, G31C
DNA 1: CAATCTGAATTCCGGTCTCCC
DNA 2: TGGTGGCTACGACGGGATT
B8: GGCUAUG (DNA:RNA)
RNA: B1 RNA with U25G, U27C, C28U, C29A
DNA 1: CAATCTGAATTCCGGTCTCCC
DNA 2: TGGTGGCTACGACGGGATT
B9: UGUCAUC (DNA:RNA)
RNA: B1 RNA with C29A, G31C
DNA 1: CAATCTGAATTCCGGTCTCCC
DNA 2: TGGTGGCTACGACGGGATT
B10: CGUCCUG (DNA:RNA)
RNA: B1 RNA with U25C
DNA 1: CAATCTGAATTCCGGTCTCCC
DNA 2: TGGTGGCTACGACGGGATT
B11: UGUUAUG (DNA:RNA)
RNA: B1 RNA with C28U, C29A
DNA 1: CAATCTGAATTCCGGTCTCCC
DNA 2: TGGTGGCTACGACGGGATT
B12: UGUUAUC (DNA:RNA)
RNA: B1 RNA with C28U, C29A, G31C
DNA 1: CAATCTGAATTCCGGTCTCCC
DNA 2: TGGTGGCTACGACGGGATT
B13: UUGGUUA (DNA:RNA)
RNA: B1 RNA with G26U, U27G, C28G, C29U, G31A
DNA 1: CAATCTGAATTCCGGTCTCCC
DNA 2: TGGTGGCTACGACGGGATT
B14: AUGACAU (DNA:RNA)
RNA: B1 RNA with U25A, G26U, U27G, C28A, U30A, G31U
DNA 1: CAATCTGAATTCCGGTCTCCC
DNA 2: TGGTGGCTACGACGGGATT
B15: CAAGGUA (DNA:RNA)
RNA: B1 RNA with U25C, G26A, U27A, C28G, C29G, G31A
DNA 1: CAATCTGAATTCCGGTCTCCC
DNA 2: TGGTGGCTACGACGGGATT
B16: UCUUGCG (DNA:RNA)
RNA: B1 RNA with G26C, C28U, C29G, U30C
DNA 1: CAATCTGAATTCCGGTCTCCC
DNA 2: TGGTGGCTACGACGGGATT
B17: UCUAAUU (DNA:RNA)
RNA: B1 RNA with G26C, C28A, C29A, G31U
DNA 1: CAATCTGAATTCCGGTCTCCC
DNA 2: TGGTGGCTACGACGGGATT
B18: AUACAAA (DNA:RNA)
RNA: B1 RNA with U25A, G26U, U27A, C29A, U30A, G31A
DNA 1: CAATCTGAATTCCGGTCTCCC
DNA 2: TGGTGGCTACGACGGGATT
B19: GGAUCUA (DNA:RNA)
RNA: B1 RNA with U25G, U27A, C28U, G31A
DNA 1: CAATCTGAATTCCGGTCTCCC
DNA 2: TGGTGGCTACGACGGGATT
B20: GUCCCCG (DNA:RNA)
RNA: B1 RNA with U25G, G26U, U27C, U30C
DNA 1: CAATCTGAATTCCGGTCTCCC
DNA 2: TGGTGGCTACGACGGGATT
B21: GGUCAUC (DNA:RNA)
RNA: B1 RNA with U25G, C29A, G31C
DNA 1: CAATCTGAATTCCGGTCTCCC
DNA 2: TGGTGGCTACGACGGGATT
B22: CUGUGUA (DNA:RNA)
RNA: B1 RNA with U25C, G26U, U27G, C28U, C29G, G31A
DNA 1: CAATCTGAATTCCGGTCTCCC
DNA 2: TGGTGGCTACGACGGGATT
B23: GUCAUGU (DNA:RNA)
RNA: GGGAGACCGGAAUUCAGAUUGUCCGUCAUGUUUAAAUCCCGUCGUAGCCACCA
DNA 1: CAATCTGAATTCCGGTCTCCC
DNA 2: TGGTGGCTACGACGGGATT
B24: UGUAGGU (DNA:RNA)
RNA: B23 RNA with G25U, U26G, C27U, U29G
DNA 1: CAATCTGAATTCCGGTCTCCC
DNA 2: TGGTGGCTACGACGGGATT
B25: UGCUAUC (DNA:RNA)
RNA: B1 RNA with U27C, C28U, C29A, G31C
DNA 1: CAATCTGAATTCCGGTCTCCC
DNA 2: TGGTGGCTACGACGGGATT
B26: CGCUAUG (DNA:RNA)
RNA: B1 RNA with U25C, U27C, C28U, C29A
DNA 1: CAATCTGAATTCCGGTCTCCC
DNA 2: TGGTGGCTACGACGGGATT
B27: GUCCUGU (DNA:RNA)
RNA: B23 RNA with A28C
DNA 1: CAATCTGAATTCCGGTCTCCC
DNA 2: TGGTGGCTACGACGGGATT
B28: UGUAUGU (DNA:RNA)
RNA: B23 RNA with G25U, U26G, C27U
DNA 1: CAATCTGAATTCCGGTCTCCC
DNA 2: TGGTGGCTACGACGGGATT
B29: CCCUGUA (DNA:RNA)
RNA: B23 RNA with G25C, U26C, A28U, U29G, G30U, U31A
DNA 1: CAATCTGAATTCCGGTCTCCC
DNA 2: TGGTGGCTACGACGGGATT
B30: CUGUAUG (DNA:RNA)
RNA: B1 RNA with U25C, G26U, U27G, C28U, C29A
DNA 1: CAATCTGAATTCCGGTCTCCC
DNA 2: TGGTGGCTACGACGGGATT
B31: UGCUAUG (DNA:RNA)
RNA: B1 RNA with U27C, C28U, C29A
DNA 1: CAATCTGAATTCCGGTCTCCC
DNA 2: TGGTGGCTACGACGGGATT
B32: GGUCAUG (DNA:RNA)
RNA: B1 RNA with U25G, C29A
DNA 1: CAATCTGAATTCCGGTCTCCC
DNA 2: TGGTGGCTACGACGGGATT

The binders below were run against T1, RBFOX1 RRM RbFoxmut (Fox-RRM*) (assay: EMSA; HiTS-Eq, 1 nM pool, 10 min; buffer printed only for the single-RNA assays: 10 mM Tris pH 7.5, 150 mM NaCl, 3.4 mM EDTA, 0.001% NP-40, 30 C). Settings: tags: His6 N-terminal (pET28a); label: 5' 32P.
Method in brief: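 Purified RbFox RRM (wild type or mutant) was equilibrated for 10 min in 50 µL with 1 nM of a 5′-radiolabelled pool of RNA with 7 randomized nucleotides, its flanks annealed to DNA oligonucleotides, across increasing protein concentrations. Free RNA was separated by 8% native PAGE, excised, reverse-transcribed, PCR-barcoded and sequenced on an Illumina HiSeq 2500. Relative association constants came from read-count changes of each variant against the control reaction, normalised to the cognate motif.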
With B1 the binding signal was 0.133 KA relative to UGCAUGU.
With B2 the binding signal was 0.296 KA relative to UGCAUGU.
In the case of B3, the binding signal is reported as 0.597 KA relative to UGCAUGU.
B4 was tested, and the binding signal was 0.133 KA relative to UGCAUGU.
B5 was tested, and the binding signal was 0.275 KA relative to UGCAUGU.
For B6, the binding signal was 0.362 KA relative to UGCAUGU.
In the case of B7, the binding signal is reported as 0.226 KA relative to UGCAUGU.
B8 was tested, and the binding signal was 0.405 KA relative to UGCAUGU.
B9 was tested, and the binding signal was 0.183 KA relative to UGCAUGU.
With B10 the binding signal was 0.132 KA relative to UGCAUGU.
For B11, the binding signal was 1.04 KA relative to UGCAUGU.
In the case of B12, the binding signal is reported as 0.351 KA relative to UGCAUGU.
In the case of B13, the binding signal is reported as 0.155 KA relative to UGCAUGU.
For B14, the binding signal was 0.0668 KA relative to UGCAUGU.
B15 was tested, and the binding signal was 0.124 KA relative to UGCAUGU.
For B16, the binding signal was 0.168 KA relative to UGCAUGU.
In the case of B17, the binding signal is reported as 0.0829 KA relative to UGCAUGU.
For B18, the binding signal was 0.0876 KA relative to UGCAUGU.
B19 was tested, and the binding signal was 0.154 KA relative to UGCAUGU.
For B20, the binding signal was 0.0635 KA relative to UGCAUGU.
B21 was tested, and the binding signal was 0.152 KA relative to UGCAUGU.
For B22, the binding signal was 0.281 KA relative to UGCAUGU.
For B23, the binding signal was 0.288 KA relative to UGCAUGU.
With B24 the binding signal was 0.126 KA relative to UGCAUGU.
With B25 the binding signal was 0.255 KA relative to UGCAUGU.
In the case of B26, the binding signal is reported as 0.184 KA relative to UGCAUGU.
B27 was tested, and the binding signal was 0.135 KA relative to UGCAUGU.
In the case of B28, the binding signal is reported as 0.914 KA relative to UGCAUGU.
With B29 the binding signal was 0.201 KA relative to UGCAUGU.
For B30, the binding signal was 1.11 KA relative to UGCAUGU.
For B31, the binding signal was 0.863 KA relative to UGCAUGU.
For B32, the binding signal was 0.512 KA relative to UGCAUGU.
